About 79,000 compounds went through this panel and 15% of them were active in at least one assay; those are over-represented in the sample as a whole. Activity calls are given as the source filed them. Cut-off read from the data, not from the text of the source: active = growth inhibition above about 70%; inactive = the rest.
Experiment: NCI Yeast Anticancer Drug Screen. Data for the bub3 strain (AID 167)
Settings: S. cerevisiae bub3 mutant strain, at 5.0 µM (retest, dose inferred, filed as 0.5), hits give high values
How it was run: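 In this screen, a yeast mutant lacking normal mitotic checkpoint function is challenged with compound. Relative growth versus vehicle gives the inhibition value.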

Row | Compound | growth inhibition
1 | COc1cc(C(c2cc3c(cc2O)OCO3)N2CCN(C(c3cc(OC)c(OC)c(OC)c3)c3cc4c(cc3O)OCO4)CC2)cc(OC)c1OC (centres undefined) | -2% (inactive)
2 | Cc1cc(N)c(C)c2c1[nH]c1ccc(Br)cc12 | -3% (inactive)
3 | COc1ccc(C2c3cc4c(cc3OC(O)(CO)C2C(=O)O)OCO4)cc1 (centres undefined) (tested in a mixture with another compound) | -18% (inactive)
4 | CCCCCC(/C=N/Nc1nc(C)cc(=O)[nH]1)=C\c1ccccc1 | -1% (inactive)
5 | O=C1/C(=C/c2ccc([N+](=O)[O-])cc2)CNC/C1=C\c1ccc([N+](=O)[O-])cc1 | 90% (active)
6 | CC(c1ccc2cccc(F)c2c1)c1ccccc1C(=O)O (centres undefined) | 0% (inactive)
7 | CN(NC(=O)CC(=O)NN(C)C(=S)c1ccccc1)C(=S)c1ccccc1 | 54% (inactive)
8 | O=c1nc(N2CCCC2)nc(N2CCCC2)s1 | -7% (inactive)
9 | CC(=O)SC1C(=O)N(C)C(SC(C)=O)C(=O)N1C (centres undefined) | 0% (inactive)
10 | CCN(CC)CC(O)c1ccnc2c(O)cccc12 (centres undefined) | -6% (inactive)
11 | O=C(O)CC(NC(=O)CP(=O)(O)O)C(=O)O.[NH-]C1CCCCC1[NH-].[Pt+2] (centres undefined) | 18% (inactive)
12 | COc1ccc(-c2nc3c(C(=O)NCCN(C)C)cccc3c3ccccc23)cc1 | 8% (inactive)
13 | C[C@]12CCC(=O)C=C1CC[C@@H]1[C@@H]2[C@@H](O)C[C@@]2(C)[C@H]1CC[C@]2(O)C(=O)COC(=O)CCC1CCCC1 | 51% (inactive)
14 | O=C1C=CC(=O)N1c1cccc([N+](=O)[O-])c1 | 99% (active)

Reference: PubChem BioAssay (NCI)
